High-throughput results from PubChem.
FUS yeast rescue – rescues growth of FUS-expressing yeast; 0.24% of 390,000 active; S. cerevisiae FUS-expressing, growth rescue, OD600, 24 h; Potency, µM (doses to about 76.6 µM), most hits filed as activators; AID 1347120; also: nearly all actives have a fitted effect of over 55% in size
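Absorbance at 600 nm, taken 24hr after compound addition, measured rescue of FUS-yeast growth at 30C. Induction used 2% galactose with seeding at OD 0.005. Controls: CP55940 from 92uM final, DMSO only.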
Vif-A3G inh – blocks the Vif interaction with human APOBEC3G; Q9HC16; HeLa A3G-eYFP + Vif (tagged APOBEC3G with the HIV-1 protein that degrades it), YFP fluorescence, overnight; Potency, µM (top dose mostly 46.1 µM), usual class: inhibitors; 0.076% of 410,000 active; AID 602310; also: nearly all actives have a fitted effect of over 60% in size
Target sequence (Q9HC16 whole entry, looked up): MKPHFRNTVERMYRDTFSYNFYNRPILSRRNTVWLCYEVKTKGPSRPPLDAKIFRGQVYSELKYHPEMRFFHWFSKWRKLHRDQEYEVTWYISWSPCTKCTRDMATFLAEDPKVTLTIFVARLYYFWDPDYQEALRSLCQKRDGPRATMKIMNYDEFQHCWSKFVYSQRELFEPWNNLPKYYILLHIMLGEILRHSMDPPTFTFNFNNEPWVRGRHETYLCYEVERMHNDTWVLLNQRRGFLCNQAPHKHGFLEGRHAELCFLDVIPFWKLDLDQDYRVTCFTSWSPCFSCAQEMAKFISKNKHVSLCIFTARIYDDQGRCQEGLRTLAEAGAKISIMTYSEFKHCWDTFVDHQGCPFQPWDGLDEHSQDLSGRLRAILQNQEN
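HeLa cells stably expressing Vif and C-terminally eYFP-tagged A3G, seeded overnight at 37 deg C, then exposed to compound by pintool overnight at 37 deg C. Rise in yellow fluorescence (Ex 488/Em 500-530, Acumen) marks blocked Vif-driven A3G degradation.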
Abeta rescue – A-beta toxicity reversal in yeast | yeast expressing A-beta42, growth rescue, OD600, 48 h; response scale: 0% DMSO, 100% iron-clioquinol control | Potency, µM (highest dose often 46.1 µM), most hits filed as activators | 0.063% of 410,000 active | AID 1347071; also: nearly all actives have a fitted effect of over 55% in size
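Growth rescue measured by 600 nm absorbance after 48 h yeast culture at 30 C with compound. Values normalized between DMSO and an equimolar ferric chloride plus clioquinol control.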
PINK1 modulator – modulators of PINK1 expression | PINK1 immunofluorescence, high-content cytometry, 24 h | Potency, µM (titrated, usually from 76.6 µM), usual class: activators | 0.2% of 410,000 active; active = well fitted activation curve with a large enough effect; inconclusive = small, poorly fitted or top-dose-only effect; cell line not stated here; also: nearly all actives have a fitted effect of over 65% in size
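PINK1 protein, normally rapidly degraded, was detected by immunofluorescence after 24 hour compound treatment of a stable cell line. Titration data (5 concentrations) came from laser-scanning cytometry, with CCCP-treated wells as controls.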
Glioma ERSR ind – ER stress response induction in glioma; U87-MG GRP78 promoter luciferase reporter, 16 h; Potency, µM, actives largely listed as activators; 0.02% of 420,000 active; AID 602332; also: series mostly up to about 76 µM; nearly all actives have a fitted effect of over 35% in size
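Stably transfected U87-MG glioma cells carrying a GRP78-based luciferase sensor; 16 h compound incubation. Luminescence end-point read 10 min after Bright-Glo addition at room temperature.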
Vif-A3F inh – blocks the Vif interaction with APOBEC3F; Potency, µM (doses to about 46.1 µM); AID 602313; HeLa A3F-eYFP + Vif (tagged APOBEC3F with the HIV-1 protein that degrades it), YFP fluorescence increase; 0.2% of 390,000 active; also: nearly all actives have a fitted effect of over 65% in size
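HeLa cells stably expressing Vif plus C-terminally eYFP-tagged A3F were seeded, incubated overnight at 37 deg C, dosed with compound, incubated overnight again at 37 deg C. Yellow fluorescence (Ex 488/Em 500-530) reported blocked Vif-mediated A3F-eYFP degradation.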
A number is an active result; – = inactive; ? = inconclusive; · = no result given. Compounds with a hit are over-represented: about 0.69% of the library has one in this group of screens. Unless noted, calls follow the shape of the dose curve; as a rule, active = well fitted curve in the direction sought with a large enough effect; inconclusive = small, poorly fitted or top-dose-only effect, or another doubt; inactive = no such curve, though single readings can be large; an effect the other way counts as inactive or inconclusive.

SMILES	FUS yeast rescue	Vif-A3G inh	Abeta rescue	PINK1 modulator	Glioma ERSR ind	Vif-A3F inh
Cc1ccc(NC(=S)NC(NC(=O)c2ccccc2)C(Cl)(Cl)Cl)c(C)c1 (stereo not given)	–	–	–	40µM	–	–
CN(CC(=O)O)c1ccc(/C=C/c2ccnc3ccccc23)cc1	·	?	·	·	–	·
N=C1/C(=C\c2coc3ccccc3c2=O)C(=O)N=C2SC(c3ccncc3)=NN12	?	?	–	–	–	25µM
CC1C/C(=N/Nc2nc3ccccc3[nH]2)CC(C)(C)C1 (stereo not given)	–	–	–	–	–	–
CC(C)OC(=O)c1cc(NC(=S)Nc2ccc([N+](=O)[O-])cc2)cc(C(=O)OC(C)C)c1	–	–	–	14.1µM	–	–
CC(=O)OC1CCC2(C)C(=CCC3C2CCC2(C)C(C(C)=O)CCC32)C1 (stereo not given)	·	·	·	·	–	·
COc1ccc(C=NNc2ccc([N+](=O)[O-])cn2)cc1	–	–	–	11µM	–	?
COc1ccc2c(C)cc(SCC#N)nc2c1	–	?	–	–	–	22µM
O=C(N/N=C/c1ccccc1)c1c(O)c2ccccc2[nH]c1=O	–	–	–	8.9µM	–	–
COc1ccc(N2CCN(C(=O)CSc3nc4ccccc4nc3Cc3ccc(Cl)cc3)CC2)cc1	32µM	–	–	–	–	–
COc1cccc(OC)c1C(=O)OCC(=O)NCc1ccco1	–	–	–	–	–	–
O=[N+]([O-])c1cc(S(=O)(=O)Nc2cccc(C(F)(F)F)c2)ccc1-n1nnc2ccccc21	·	–	–	22µM	–	–
CC(C)(C)OC(=O)N1CCC(c2c(C(=O)N3CCN(c4ccc(Cl)cc4)CC3)cnn2-c2ccc(F)cc2F)CC1	22µM	–	–	–	–	–
COC(=O)/C=C1\S/C(=N\N=C\CC(=O)OC)NC1=O	32µM	–	?	–	–	–
Cc1c(C(=O)N(C)Cc2cccc3ncccc23)cnn1-c1nccc(-c2ccccc2F)n1	·	·	·	–	–	·
N#C/C(=C(/O)c1ccc2c(c1)OCO2)c1nc2cc(C(F)(F)F)ccc2s1	–	–	–	14µM	–	–
CCc1cccc(C)c1NC(=O)c1cnn(-c2ccc(OC)cc2)c1C1CCN(C(=O)OC(C)(C)C)CC1	22µM	–	–	–	–	–
COc1ccc(S(=O)(=O)Nc2cccc3c2O[C@H](CN(C)Cc2ccc(-c4ccccc4)cc2)[C@@H](C)CN([C@H](C)CO)C3=O)cc1	25µM	–	–	–	–	–
C=CC[C@@H](CC(=O)N[C@H](CO)Cc1ccccc1)C(=O)N[C@H](COC(=O)[C@@H](CC=C)CC(=O)OC(C)(C)C)Cc1c[nH]c2ccccc12	?	–	–	–	–	–
CN(C)c1ccc(/C=C/c2ccnc3ccccc23)c(F)c1	·	?	·	–	–	·
O=[N+]([O-])c1ccc2c(c1)C=CC2	·	–	·	·	–	·
CCCN1C(=O)/C(=C/C=C2\N(CC)c3ccccc3C2(C)C)SC1=S	–	?	–	–	–	?
N#CCc1ccc(NC(=O)/C=C/c2ccc([N+](=O)[O-])o2)cc1	–	6.31µM	–	–	–	2.51µM
COc1cccc(OC)c1CN1CCC2(CCC(CNC(=O)c3ccn(C)n3)O2)CC1 (stereo not given)	·	·	·	–	–	·
CCN1C(=O)[C@H]2[C@@H](c3ccc(-c4ccc(Cl)c(Cl)c4)cc3)N[C@@](C)(C(=O)OC)[C@H]2C1=O	32µM	–	–	–	–	–
O=[N+]([O-])c1ccc(Nc2ccc(F)cc2)cc1	–	–	–	–	–	–
N#C/C(=C\Nc1ccc2cn[nH]c2c1)c1nc(-c2ccc(Cl)cc2)cs1	–	–	–	–	–	22µM
CC1(C)Cc2ccccc2C2CC(O)C(=O)N21 (stereo not given)	–	?	–	·	–	25µM
Cc1cc(C)c(NC(=S)NC(NC(=O)c2ccccc2)C(Cl)(Cl)Cl)c(C)c1 (stereo not given)	–	–	–	–	–	–
CCCCN(C(=O)c1ccc([N+](=O)[O-])s1)c1c(N)n(CCCC)c(=O)[nH]c1=O	–	–	–	–	–	13µM
